# PubChem BioAssay (NCI)
# About 79,000 compounds went through this panel and 15% of them were active in at least one assay; those are over-represented in the sample as a whole. Values without a mark were called inactive. Activity calls are given as the source filed them. Rule as the data show it: active = growth inhibition above about 70%; inactive = the rest.
# What was measured:
# [1] = NCI Yeast Anticancer Drug Screen. Data for the rad50 strain (AID 155);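 also: 0% = growth of vehicle-only cultures of the same strain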; conditions: S. cerevisiae rad50 strain growth inhibition, active compounds read high
# Procedure, shortened: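 Growth of the mutant yeast was measured after compound exposure and referenced to vehicle-treated cultures.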
# [2] = NCI Yeast Anticancer Drug Screen. Data for the mec2-1 strain (AID 157); conditions: S. cerevisiae mec2-1 strain, active compounds read high
# Procedure, shortened: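 Compounds were applied to mec2-1 yeast cells. Their growth was then compared with that of vehicle-treated cultures to give growth inhibition.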
# [3] = NCI Yeast Anticancer Drug Screen. Data for the sgs1 mgt1 strain (AID 161);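 also: 0% = growth of cultures given vehicle only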; conditions: S. cerevisiae sgs1 mgt1 strain, active compounds read high
# Procedure, shortened: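 Yeast cells carrying a defined DNA-repair defect were exposed to test compounds. Growth inhibition was measured relative to vehicle-treated controls.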
# [4] = NCI Yeast Anticancer Drug Screen. Data for the cln2 rad14 strain (AID 165);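 also: 0% = growth equal to vehicle treated cultures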; conditions: S. cerevisiae cln2 rad14 strain, active compounds read high
# Procedure, shortened: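 Strain: cln2 rad14 yeast, altered in cell cycle control and DNA damage repair. Read-out: growth inhibition vs vehicle.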
# [5] = NCI Yeast Anticancer Drug Screen. Data for the bub3 strain (AID 167); conditions: S. cerevisiae bub3 mutant strain, active compounds read high
# Procedure, shortened: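 Whole-cell yeast assay. The mutant strain was incubated with compounds, and growth inhibition was determined by comparison with vehicle-treated cells.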
# [6] = NCI Yeast Anticancer Drug Screen. Data for the mlh1 rad18 strain (AID 175); conditions: S. cerevisiae mlh1 rad18 strain growth inhibition, active compounds read high
# Procedure, shortened: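 A repair-deficient yeast strain is exposed to test compound, and growth is scored relative to vehicle-treated controls.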
# [7] = at 5.0 µM (retest, dose inferred, filed as 0.5)
# [8] = at 50.0 µM (retest, dose inferred, filed as 5.0)
SMILES,"growth inhibition [1, 7] [%]","growth inhibition [1, 8]",growth inhibition ([1]; at 50.0 µM),"growth inhibition [2, 7] [%]","growth inhibition [2, 8]",growth inhibition ([2]; at 50.0 µM),"growth inhibition [3, 7] [%]","growth inhibition [3, 8]",growth inhibition ([3]; at 50.0 µM),"growth inhibition [4, 7] [%]","growth inhibition [4, 8]",growth inhibition ([4]; at 50.0 µM),"growth inhibition [5, 7] [%]","growth inhibition [5, 8]",growth inhibition ([5]; at 50.0 µM),"growth inhibition [6, 7] [%]","growth inhibition [6, 8]",growth inhibition ([6]; at 50.0 µM)
CCOC(=O)c1sc(N/N=C2\NC(=O)/C(=C/c3ccc([N+](=O)[O-])cc3)S2)nc1C,13,74% (active),92.8% (active),10,90% (active),73.9% (active),12,92% (active),97.7% (active),-4,87% (active),87.1% (active),-26,92% (active),95.3% (active),22,92% (active),96.2% (active)
CS(=O)(=O)OCCN(CCOS(C)(=O)=O)c1ccc(C=Nc2cc(Br)c(O)c(Br)c2)c(Cl)c1,3,70% (active),67.7%,29,39%,36.8%,3,80% (active),82.5% (active),5,45%,10.2%,-3,96% (active),40.3%,8,91% (active),85.8% (active)
CC(CCC(=O)O)[C@H]1CCC2[C@H]3C(CC[C@@]21C)[C@@]1(C)CCC(O)C[C@H]1C[C@@H]3O (stereo not given in full),-11,46%,75.1% (active),-13,56%,73.2% (active),-10,60%,79.3% (active),2,73% (active),73% (active),-13,86% (active),56.1%,-26,76% (active),71.6% (active)
CN1C(/C=C/c2ccc(O)c3ncccc23)CCC2CCCC(O)C21 (stereo not given),1,94% (active),95% (active),26,95% (active),89.6% (active),9,94% (active),92.2% (active),-12,91% (active),85.2% (active),8,96% (active),92.8% (active),14,96% (active),95.4% (active)
CCC1CN2CCc3cc(OC)c(OC)cc3C2CC1CC1c2cc(OC)c(OC)cc2CCN1C(=O)C(Cc1c[nH]c2ccccc12)NC(=O)OC(C)(C)C (stereo not given),-4,97% (active),96.8% (active),-6,98% (active),88.3% (active),-5,49%,53%,-13,98% (active),93.5% (active),-5,98% (active),59.5%,-3,98% (active),93.8% (active)
COc1ccc(/C=C2\CN(C)C/C(=C\c3ccc(OC)cc3)C2=O)cc1,22,75% (active),14.2%,18,79% (active),21.6%,3,87% (active),31.9%,15,70% (active),38.8%,3,85% (active),30.8%,25,87% (active),26.9%
O=C(Nc1ccccc1)ON=C1CCCCC1,3,75% (active),80% (active),-31,36%,63.6%,3,68%,94.2% (active),6,27%,61.8%,50,44%,77.2% (active),5,62%,89.6% (active)
[N-]=[N+]=Nc1c(-c2ccccc2)c(Cl)nc2ccccc12,11,99% (active),76% (active),-7,98% (active),76.1% (active),-4,98% (active),85.2% (active),20,98% (active),82.9% (active),-33,97% (active),87.4% (active),2,98% (active),87.2% (active)
CCCCn1cnc2c(SCc3ccccc3[N+](=O)[O-])nc(N)nc21,1,-2%,94.9% (active),-2,1%,98.2% (active),1,2%,96.9% (active),-15,-27%,90.4% (active),1,30%,98.7% (active),3,3%,96.7% (active)
Cc1cc(SCC(=O)c2ccc(Cl)cc2)cc(C)[o+]1,-3,90% (active),95.8% (active),-1,90% (active),95.5% (active),-2,93% (active),96.4% (active),-13,73% (active),88.7% (active),-2,87% (active),96.3% (active),-9,78% (active),92.3% (active)
